Test in all cases: DAPPL (digital affinity profiling via proximity ligation, sequencing); 10 mM Tris-HCl pH 7.5, 50 mM NaCl, 1 mM DTT, 4% glycerol, room temperature, 30 min; GST-TFs on glutathione beads, 16-mer random dsDNA library, 0.1% formaldehyde crosslink after washing; high values mean tight binding
Test [1] concerns the target T1, FEV (Homo sapiens, UniProt Q99581 1-238).
T1 sequence: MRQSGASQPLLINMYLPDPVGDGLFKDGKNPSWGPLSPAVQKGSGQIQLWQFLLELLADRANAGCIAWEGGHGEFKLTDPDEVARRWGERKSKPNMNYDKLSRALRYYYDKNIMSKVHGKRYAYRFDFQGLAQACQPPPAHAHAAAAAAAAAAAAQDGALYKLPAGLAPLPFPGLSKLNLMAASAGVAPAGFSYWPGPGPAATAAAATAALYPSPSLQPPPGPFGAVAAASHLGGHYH
The following applies: protein: recombinant; tags: N-terminal GST; dsDNA, one strand shown. A digest of the protocol: (§1)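 Each value of binding signal is a hexamer's read frequency for a factor divided by the same hexamer's frequency in the tag-only sample. Barcoded, bead-captured GST fusions of human transcription factors made in yeast were pooled with that sample and incubated with 200 nmole of a random double-stranded 16-mer DNA library in Tris/NaCl/DTT/glycerol buffer at room temperature for 30 min. Washing, 0.1% formaldehyde crosslinking, proximity ligation, PCR and Illumina NextSeq500 sequencing followed.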

Test [2] deals with ETV5 (Homo sapiens, UniProt P41161 1-510). The following applies: protein: recombinant; tags: N-terminal GST; dsDNA, one strand shown. A digest of the protocol: as §1
Sequence of ETV5 (P41161 whole entry): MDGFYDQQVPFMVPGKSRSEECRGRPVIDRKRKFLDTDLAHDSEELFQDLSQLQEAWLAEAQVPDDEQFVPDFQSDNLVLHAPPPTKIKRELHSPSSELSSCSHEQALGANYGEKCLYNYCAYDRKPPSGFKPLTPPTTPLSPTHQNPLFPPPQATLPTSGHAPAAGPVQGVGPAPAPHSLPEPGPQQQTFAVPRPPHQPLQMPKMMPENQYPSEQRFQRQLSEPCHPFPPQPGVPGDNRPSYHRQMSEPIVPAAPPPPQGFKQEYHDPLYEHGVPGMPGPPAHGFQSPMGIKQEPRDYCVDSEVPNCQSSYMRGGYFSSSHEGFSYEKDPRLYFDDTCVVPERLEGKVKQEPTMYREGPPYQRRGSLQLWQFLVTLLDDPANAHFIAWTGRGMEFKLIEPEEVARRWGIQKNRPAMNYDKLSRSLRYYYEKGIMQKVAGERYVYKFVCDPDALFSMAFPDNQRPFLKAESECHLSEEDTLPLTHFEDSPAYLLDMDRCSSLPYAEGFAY
Test [3] deals with HSF1 (Homo sapiens, UniProt Q00613 1-529). The note with it: protein: recombinant; tags: N-terminal GST; chain copies: 3; dsDNA, one strand shown. A digest of the protocol:
as §1

Test [4] deals with T2, SPIC (Homo sapiens, UniProt Q8N5J4 1-248).
T2 sequence: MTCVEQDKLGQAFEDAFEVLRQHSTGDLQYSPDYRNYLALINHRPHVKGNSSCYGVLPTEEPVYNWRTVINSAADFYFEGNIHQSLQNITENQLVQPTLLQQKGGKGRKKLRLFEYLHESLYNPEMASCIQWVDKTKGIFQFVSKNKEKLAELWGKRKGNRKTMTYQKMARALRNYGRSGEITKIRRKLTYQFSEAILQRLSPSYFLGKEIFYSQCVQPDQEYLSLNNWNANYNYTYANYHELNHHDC
The note with it: protein: recombinant; tags: N-terminal GST; dsDNA, one strand shown. A digest of the protocol: as §1

Test [5] deals with ELF4 (Homo sapiens, UniProt Q99607 1-663). The following applies: protein: recombinant; tags: N-terminal GST; dsDNA, one strand shown. A digest of the protocol:
as §1

For test [6], the target named is T3, ELK4 (Homo sapiens, UniProt P28324-2 1-405).
T3 sequence: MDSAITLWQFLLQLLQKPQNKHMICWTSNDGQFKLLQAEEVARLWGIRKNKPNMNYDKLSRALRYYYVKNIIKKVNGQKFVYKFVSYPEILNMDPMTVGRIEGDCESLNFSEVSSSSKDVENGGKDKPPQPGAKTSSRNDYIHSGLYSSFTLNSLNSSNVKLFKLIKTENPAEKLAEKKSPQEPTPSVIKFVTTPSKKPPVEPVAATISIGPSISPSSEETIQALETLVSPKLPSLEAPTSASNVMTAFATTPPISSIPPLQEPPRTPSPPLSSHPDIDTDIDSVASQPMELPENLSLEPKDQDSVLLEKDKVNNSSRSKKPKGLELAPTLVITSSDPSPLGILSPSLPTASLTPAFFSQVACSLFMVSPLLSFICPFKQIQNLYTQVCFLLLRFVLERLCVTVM
The note with it: protein: recombinant; tags: N-terminal GST; dsDNA, one strand shown. A digest of the protocol: as §1

Test [7] addresses T4, ETV2 (Homo sapiens, UniProt O00321 1-342).
T4 sequence: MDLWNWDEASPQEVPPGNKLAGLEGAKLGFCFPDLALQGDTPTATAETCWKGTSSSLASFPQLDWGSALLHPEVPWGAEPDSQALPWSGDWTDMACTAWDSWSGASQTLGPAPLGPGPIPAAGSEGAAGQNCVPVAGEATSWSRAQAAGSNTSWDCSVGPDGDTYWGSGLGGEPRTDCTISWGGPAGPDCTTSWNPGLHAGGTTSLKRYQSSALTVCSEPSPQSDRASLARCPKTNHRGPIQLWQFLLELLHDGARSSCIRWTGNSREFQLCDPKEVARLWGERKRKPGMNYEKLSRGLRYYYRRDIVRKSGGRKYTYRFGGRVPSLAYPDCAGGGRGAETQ
The note with it: protein: recombinant; tags: N-terminal GST; dsDNA, one strand shown. A digest of the protocol:
as §1

Test [8] has as its target T5, ELF3 (Homo sapiens, UniProt P78545 1-371).
T5 sequence: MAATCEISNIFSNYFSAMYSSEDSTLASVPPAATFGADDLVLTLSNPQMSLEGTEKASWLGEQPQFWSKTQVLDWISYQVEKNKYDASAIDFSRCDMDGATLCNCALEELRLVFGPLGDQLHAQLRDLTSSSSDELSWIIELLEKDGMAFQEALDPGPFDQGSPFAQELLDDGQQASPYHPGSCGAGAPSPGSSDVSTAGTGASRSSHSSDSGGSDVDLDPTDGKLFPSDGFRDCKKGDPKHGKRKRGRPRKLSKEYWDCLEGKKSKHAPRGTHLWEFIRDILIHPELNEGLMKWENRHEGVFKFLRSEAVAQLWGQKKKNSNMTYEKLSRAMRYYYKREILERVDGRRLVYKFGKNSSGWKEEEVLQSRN
The following applies: protein: recombinant; tags: N-terminal GST; dsDNA, one strand shown. A digest of the protocol:
as §1

For test [9], the target named is CRX (Homo sapiens, UniProt O43186 1-299). The following applies: protein: recombinant; tags: N-terminal GST; dsDNA, one strand shown. A digest of the protocol:
as §1

Test [10] addresses ETV1 (Homo sapiens, UniProt P50549 1-477). The note with it: protein: recombinant; tags: N-terminal GST; dsDNA, one strand shown. A digest of the protocol: as §1
Test [11] has as its target T6, ERF (Homo sapiens, UniProt P50548 1-548).
T6 sequence: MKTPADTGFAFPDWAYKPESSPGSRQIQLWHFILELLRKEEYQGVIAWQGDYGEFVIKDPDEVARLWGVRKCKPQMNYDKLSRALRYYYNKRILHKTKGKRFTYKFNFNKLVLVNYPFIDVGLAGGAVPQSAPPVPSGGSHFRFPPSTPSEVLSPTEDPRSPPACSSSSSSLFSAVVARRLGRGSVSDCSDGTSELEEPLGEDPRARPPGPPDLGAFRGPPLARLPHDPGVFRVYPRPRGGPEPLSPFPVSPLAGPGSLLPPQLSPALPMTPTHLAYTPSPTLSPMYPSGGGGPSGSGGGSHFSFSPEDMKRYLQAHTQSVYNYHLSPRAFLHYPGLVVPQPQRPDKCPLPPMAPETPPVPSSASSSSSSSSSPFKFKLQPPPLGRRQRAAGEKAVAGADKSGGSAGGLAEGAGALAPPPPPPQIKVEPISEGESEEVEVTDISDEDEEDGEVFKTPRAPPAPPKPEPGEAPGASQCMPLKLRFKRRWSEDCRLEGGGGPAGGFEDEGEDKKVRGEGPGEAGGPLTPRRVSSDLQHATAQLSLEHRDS
The note with it: protein: recombinant; tags: N-terminal GST; dsDNA, one strand shown. A digest of the protocol:
as §1

The target of test [12] is T7, ETV3L (Homo sapiens, UniProt Q6ZN32 1-361).
T7 sequence: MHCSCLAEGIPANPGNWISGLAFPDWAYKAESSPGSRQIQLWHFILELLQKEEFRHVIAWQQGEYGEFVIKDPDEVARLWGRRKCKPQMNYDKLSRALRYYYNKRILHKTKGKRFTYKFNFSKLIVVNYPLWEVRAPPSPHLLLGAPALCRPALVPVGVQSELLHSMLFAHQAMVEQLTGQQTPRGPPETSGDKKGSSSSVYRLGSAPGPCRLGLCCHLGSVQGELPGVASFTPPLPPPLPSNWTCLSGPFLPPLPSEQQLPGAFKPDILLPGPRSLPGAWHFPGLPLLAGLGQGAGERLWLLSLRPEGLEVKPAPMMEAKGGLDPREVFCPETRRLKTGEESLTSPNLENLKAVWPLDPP
The following applies: protein: recombinant; tags: N-terminal GST; dsDNA, one strand shown. A digest of the protocol:
as §1

For test [13], the target named is T8, ETS2 (Homo sapiens, UniProt P15036 1-469).
T8 sequence: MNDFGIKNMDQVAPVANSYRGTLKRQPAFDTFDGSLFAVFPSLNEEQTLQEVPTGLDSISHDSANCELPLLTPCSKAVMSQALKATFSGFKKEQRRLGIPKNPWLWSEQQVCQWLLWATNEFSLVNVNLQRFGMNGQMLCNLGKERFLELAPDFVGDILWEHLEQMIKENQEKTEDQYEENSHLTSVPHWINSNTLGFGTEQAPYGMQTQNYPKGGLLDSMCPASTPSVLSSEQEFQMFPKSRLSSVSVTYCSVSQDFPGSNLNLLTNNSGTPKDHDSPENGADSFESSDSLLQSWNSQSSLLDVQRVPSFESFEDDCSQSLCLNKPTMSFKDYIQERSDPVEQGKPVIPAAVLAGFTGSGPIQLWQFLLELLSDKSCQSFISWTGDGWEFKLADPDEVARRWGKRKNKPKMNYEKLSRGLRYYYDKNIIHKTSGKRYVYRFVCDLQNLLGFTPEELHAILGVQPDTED
The following applies: protein: recombinant; tags: N-terminal GST; dsDNA, one strand shown. A digest of the protocol: as §1

The target of test [14] is T9, SPDEF (Homo sapiens, UniProt O95238 1-335).
T9 sequence: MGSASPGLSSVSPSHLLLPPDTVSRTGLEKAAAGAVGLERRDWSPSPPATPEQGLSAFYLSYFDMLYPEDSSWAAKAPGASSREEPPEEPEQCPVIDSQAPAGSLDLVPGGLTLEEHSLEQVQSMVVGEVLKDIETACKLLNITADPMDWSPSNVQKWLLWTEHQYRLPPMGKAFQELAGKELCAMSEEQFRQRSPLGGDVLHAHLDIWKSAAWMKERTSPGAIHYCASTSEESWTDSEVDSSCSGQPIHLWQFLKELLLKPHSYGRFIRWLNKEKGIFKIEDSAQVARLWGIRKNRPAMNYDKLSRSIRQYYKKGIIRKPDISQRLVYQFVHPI
The note with it: protein: recombinant; tags: N-terminal GST; dsDNA, one strand shown. A digest of the protocol:
as §1

Test [15] deals with T10, ETV7 (Homo sapiens, UniProt Q9Y603 1-341).
T10 sequence: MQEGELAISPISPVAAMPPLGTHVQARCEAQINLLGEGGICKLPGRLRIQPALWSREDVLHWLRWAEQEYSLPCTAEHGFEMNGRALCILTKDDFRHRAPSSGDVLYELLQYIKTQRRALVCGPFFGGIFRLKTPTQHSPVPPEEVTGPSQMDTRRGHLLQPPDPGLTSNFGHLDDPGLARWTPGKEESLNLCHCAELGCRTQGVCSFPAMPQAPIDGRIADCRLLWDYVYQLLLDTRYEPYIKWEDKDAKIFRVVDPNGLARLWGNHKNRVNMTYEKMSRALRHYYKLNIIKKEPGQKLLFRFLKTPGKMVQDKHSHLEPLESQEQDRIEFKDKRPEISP
The following applies: protein: recombinant; tags: N-terminal GST; dsDNA, one strand shown. A digest of the protocol:
as §1

In test [16] the target is T11, ELF5 (Homo sapiens, UniProt Q9UKW6-2 1-255).
T11 sequence: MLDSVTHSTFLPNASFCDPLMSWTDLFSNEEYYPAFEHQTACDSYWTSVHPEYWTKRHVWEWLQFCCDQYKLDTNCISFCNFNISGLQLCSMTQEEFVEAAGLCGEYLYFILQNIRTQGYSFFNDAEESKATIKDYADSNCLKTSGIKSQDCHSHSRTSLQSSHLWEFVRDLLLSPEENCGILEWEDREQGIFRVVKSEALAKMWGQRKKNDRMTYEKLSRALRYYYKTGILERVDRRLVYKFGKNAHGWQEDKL
The following applies: protein: recombinant; tags: N-terminal GST; dsDNA, one strand shown. A digest of the protocol: as §1

Test [17] has as its target T12, ETV3 (Homo sapiens, UniProt P41162-2 1-143).
T12 sequence: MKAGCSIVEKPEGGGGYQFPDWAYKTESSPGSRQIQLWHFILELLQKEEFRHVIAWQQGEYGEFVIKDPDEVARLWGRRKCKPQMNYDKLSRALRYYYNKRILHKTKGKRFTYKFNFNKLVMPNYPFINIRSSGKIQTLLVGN
The note with it: protein: recombinant; tags: N-terminal GST; dsDNA, one strand shown. A digest of the protocol:
as §1

The target in test [18] is ETV6 (Homo sapiens, UniProt P41212 1-452). The following applies: protein: recombinant; tags: N-terminal GST; dsDNA, one strand shown. A digest of the protocol:
as §1

Sequence of ETV1 (P50549 whole entry): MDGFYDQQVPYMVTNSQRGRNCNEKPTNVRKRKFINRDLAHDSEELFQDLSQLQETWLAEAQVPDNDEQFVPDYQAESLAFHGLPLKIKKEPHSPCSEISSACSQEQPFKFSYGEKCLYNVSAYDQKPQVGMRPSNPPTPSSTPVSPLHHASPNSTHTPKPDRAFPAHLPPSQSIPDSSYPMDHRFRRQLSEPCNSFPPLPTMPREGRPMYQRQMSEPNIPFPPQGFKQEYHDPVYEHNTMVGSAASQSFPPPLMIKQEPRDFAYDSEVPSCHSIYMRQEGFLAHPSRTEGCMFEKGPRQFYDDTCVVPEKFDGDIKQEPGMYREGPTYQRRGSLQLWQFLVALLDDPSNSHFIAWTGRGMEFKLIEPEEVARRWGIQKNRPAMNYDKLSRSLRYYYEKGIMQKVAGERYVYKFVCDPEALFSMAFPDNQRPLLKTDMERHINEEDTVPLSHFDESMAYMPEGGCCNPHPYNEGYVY
Sequence of CRX (O43186 whole entry): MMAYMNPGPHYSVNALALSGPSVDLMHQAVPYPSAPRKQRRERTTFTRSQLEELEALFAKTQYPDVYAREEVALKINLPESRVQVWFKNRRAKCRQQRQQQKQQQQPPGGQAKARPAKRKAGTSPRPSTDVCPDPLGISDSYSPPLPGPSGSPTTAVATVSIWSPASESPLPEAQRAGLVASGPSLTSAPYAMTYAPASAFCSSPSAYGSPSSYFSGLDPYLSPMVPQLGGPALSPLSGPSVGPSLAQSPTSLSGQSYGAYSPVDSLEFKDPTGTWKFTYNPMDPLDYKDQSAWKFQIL
Sequence of ELF4 (Q99607 whole entry): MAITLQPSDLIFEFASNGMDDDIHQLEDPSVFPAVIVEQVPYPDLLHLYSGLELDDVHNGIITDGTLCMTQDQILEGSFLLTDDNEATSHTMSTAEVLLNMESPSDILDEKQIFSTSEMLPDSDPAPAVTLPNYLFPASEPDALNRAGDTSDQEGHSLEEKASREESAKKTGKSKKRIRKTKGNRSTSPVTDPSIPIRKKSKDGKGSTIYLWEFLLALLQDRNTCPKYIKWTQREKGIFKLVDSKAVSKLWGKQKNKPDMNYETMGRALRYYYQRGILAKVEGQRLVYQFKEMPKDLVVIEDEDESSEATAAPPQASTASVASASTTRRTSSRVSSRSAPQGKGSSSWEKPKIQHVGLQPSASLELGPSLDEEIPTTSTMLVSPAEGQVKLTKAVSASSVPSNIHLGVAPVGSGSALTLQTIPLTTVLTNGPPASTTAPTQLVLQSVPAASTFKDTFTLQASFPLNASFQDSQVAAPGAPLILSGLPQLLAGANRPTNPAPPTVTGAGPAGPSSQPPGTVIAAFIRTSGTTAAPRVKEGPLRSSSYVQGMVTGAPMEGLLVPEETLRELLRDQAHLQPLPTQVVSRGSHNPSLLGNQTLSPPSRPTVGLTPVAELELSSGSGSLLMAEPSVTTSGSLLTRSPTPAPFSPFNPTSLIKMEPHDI
Sequence of ETV6 (P41212 whole entry): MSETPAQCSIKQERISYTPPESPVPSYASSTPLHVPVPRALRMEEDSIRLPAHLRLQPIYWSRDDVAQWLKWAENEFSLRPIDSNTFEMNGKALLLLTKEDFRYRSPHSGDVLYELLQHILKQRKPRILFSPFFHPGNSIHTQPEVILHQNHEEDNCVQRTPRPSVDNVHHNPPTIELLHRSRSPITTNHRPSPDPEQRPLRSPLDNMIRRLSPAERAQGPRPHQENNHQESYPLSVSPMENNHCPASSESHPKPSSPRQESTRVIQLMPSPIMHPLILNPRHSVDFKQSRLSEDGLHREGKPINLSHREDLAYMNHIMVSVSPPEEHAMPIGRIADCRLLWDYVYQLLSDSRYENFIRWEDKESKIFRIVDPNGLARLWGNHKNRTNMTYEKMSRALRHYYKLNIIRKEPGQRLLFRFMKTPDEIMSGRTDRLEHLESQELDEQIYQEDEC
Sequence of HSF1 (Q00613 whole entry): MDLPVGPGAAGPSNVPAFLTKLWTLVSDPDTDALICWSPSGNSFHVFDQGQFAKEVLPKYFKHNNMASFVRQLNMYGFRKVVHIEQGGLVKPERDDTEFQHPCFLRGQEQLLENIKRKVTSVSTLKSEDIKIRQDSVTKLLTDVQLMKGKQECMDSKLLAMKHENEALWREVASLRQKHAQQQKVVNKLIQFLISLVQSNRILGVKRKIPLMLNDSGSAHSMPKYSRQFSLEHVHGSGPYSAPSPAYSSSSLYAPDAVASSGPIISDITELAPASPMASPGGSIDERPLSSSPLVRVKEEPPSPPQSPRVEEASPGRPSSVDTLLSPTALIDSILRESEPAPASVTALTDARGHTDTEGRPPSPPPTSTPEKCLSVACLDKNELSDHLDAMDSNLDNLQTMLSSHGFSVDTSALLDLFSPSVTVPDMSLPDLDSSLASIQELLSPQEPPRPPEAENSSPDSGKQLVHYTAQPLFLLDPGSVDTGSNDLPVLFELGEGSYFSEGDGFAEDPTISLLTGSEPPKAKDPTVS

In the case of ACGTAT, the binding signal is 1.2 fold enrichment (6-mer frequency, TF over GST control) in test [1]; 1.2 fold enrichment (6-mer frequency, TF over GST control) in test [2]; 1.09 fold enrichment (6-mer frequency, TF over GST control) in test [3]; 1.14 fold enrichment (6-mer frequency, TF over GST control) in test [4]; 1.27 fold enrichment (6-mer frequency, TF over GST control) in [5]; 1.16 fold enrichment (6-mer frequency, TF over GST control) in [6]. In addition, the binding signal was 1.24 fold enrichment (6-mer frequency, TF over GST control) in [7]; 1.25 fold enrichment (6-mer frequency, TF over GST control) in [8]; 1.15 fold enrichment (6-mer frequency, TF over GST control) in test [9]; 1.32 fold enrichment (6-mer frequency, TF over GST control) in test [10]; 1.15 fold enrichment (6-mer frequency, TF over GST control) in test [11]; 1.28 fold enrichment (6-mer frequency, TF over GST control) in test [12]. Moreover, the binding signal in [13] was 1.27 fold enrichment (6-mer frequency, TF over GST control); in [14] it was 1.36 fold enrichment (6-mer frequency, TF over GST control); in [15] it was 1.25 fold enrichment (6-mer frequency, TF over GST control); in test [16] it was 1.16 fold enrichment (6-mer frequency, TF over GST control); in [17], 1.26 fold enrichment (6-mer frequency, TF over GST control); in test [18], 1.22 fold enrichment (6-mer frequency, TF over GST control).

These data come from publication PMC7862700, “An all-to-all approach to the identification of sequence-specific readers for epigenetic DNA modifications on cytosine”.
